The target in the test is T1, Arginase-2, mitochondrial (Homo sapiens) (UniProt P78540).
T1 sequence (whole entry): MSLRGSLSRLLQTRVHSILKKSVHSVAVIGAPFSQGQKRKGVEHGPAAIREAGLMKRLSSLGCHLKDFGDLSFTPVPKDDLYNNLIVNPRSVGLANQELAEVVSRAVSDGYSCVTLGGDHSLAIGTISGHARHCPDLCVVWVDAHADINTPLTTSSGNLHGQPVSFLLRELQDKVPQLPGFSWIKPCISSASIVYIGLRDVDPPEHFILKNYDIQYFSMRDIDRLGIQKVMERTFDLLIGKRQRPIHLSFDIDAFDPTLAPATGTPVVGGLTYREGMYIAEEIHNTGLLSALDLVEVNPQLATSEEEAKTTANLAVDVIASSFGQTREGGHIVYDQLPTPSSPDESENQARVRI
Put plainly: in vitro enzyme assay to detect the production of urea directly proportional to the activity of Arginase II. It counts as functional. More on the design: scale not given: in the data most compounds retested in dose-response had high values. Conditions: 33.3 µM.
For the molecule `COc1cccc(CN2CCCC(Nc3cccc(F)c3)C2)c1O` (stereo not given), the Percent Effect turned out to be 2.23%.

Take `CS(=O)(=O)Cc1ccc(CNC(=O)c2cccnc2O)cc1`: the Percent Effect is 1.94%.

Consider `N#Cc1ccnc(N2CCN(CC(O)c3cccc(F)c3)CC2)c1` (stereo not given), for which the Percent Effect amounted to 3.72%.

Consider `CN1C(=O)C[C@@H]2[C@@H]1CCN2S(=O)(=O)Cc1ccccc1`, for which the Percent Effect was 2%.

`Cn1ncc2c1C(COCC1CC1)CN(Cc1ccc(F)cc1)C2` (stereo not given): the Percent Effect is 0.955%.

`CCC1=N[C@@]2(CC[C@@H]3CN(C(=O)NCC(C)C)C[C@@H]32)C(=O)N1CC(C)C`: the Percent Effect was -55%.

`CC(O)CN1CCN(C(=O)c2cnn(-c3ccccc3F)c2)CC1` (stereo not given): the Percent Effect worked out at 15.6%.

As to `O=C(CCc1nccs1)N1CCN(c2ccc(Br)cn2)CC1`, the Percent Effect is -1.05%.

Take `Cc1cc(CN2CC[C@H]3C(=O)N(c4ccccc4)CCO[C@H]3C2)no1`: the Percent Effect is -2.1%.

In the case of `Cn1cc(-c2csc(N3CCN(C(=O)OC(C)(C)C)CC3)n2)cn1`, the Percent Effect was 30.5%.

For the molecule `Cc1noc(C(C)C)c1C(=O)NCc1cccc(N(C)C)c1`, the Percent Effect was -2.49%.

On to `Cc1ccc(N2CCCc3sc(C(=O)NCc4cccnc4)nc32)nn1`, for which the Percent Effect was -7.19%.

As for `Cc1nc2ccccc2nc1CN1CCCC1Cn1cncn1` (stereo not given), the Percent Effect worked out at 1.9%.

In the case of `CC(C)C(=O)N1CCN(C(=O)CCc2nnc(-c3ccccc3)o2)CC1`, the Percent Effect came out at 4.94%.

On to `Cn1cnnc1C1CCCN(C(=O)NCc2ccc3c(c2)OCO3)C1` (stereo not given), for which the Percent Effect is -12.8%.

In the case of `CCn1cc(NC(=O)NCC2(N3CCOCC3)CCSC2)cn1` (stereo not given), the Percent Effect was 13.8%.

`CS(=O)(=O)NC1CCN(C(=O)NCCNc2ccccn2)CC1`: the Percent Effect was determined as 3.14%.

`Cc1cccc(-n2ncc(C(=O)N3CCn4c(C)nnc4C3)c2C)c1`: the Percent Effect was found to be 1.8%.

Regarding `O=C(c1cscn1)N1CCC[C@]2(C[C@H](OCC3CC3)CO2)C1`, the Percent Effect came out at 0.233%.

As to `N#Cc1cccnc1NCc1cccnc1N1CCC(C(N)=O)CC1`, the Percent Effect is -0.744%.

`c1cnc(NCc2noc3c2CN(CCN2CCCC2)CC3)nc1`: the Percent Effect was -47.5%.

In the case of `NC(=O)C1CCN(c2nc3nccc(-c4ccccc4)c3c(=O)[nH]2)CC1`, the Percent Effect is -7.19%.

Regarding `Cc1cc(NC(=O)NCc2ccccn2)n(C)n1`, the Percent Effect is -2.37%.

Regarding `Fc1ccc(CN2CCC(c3nccnc3-n3ccnc3)CC2)cc1`, the Percent Effect was -3.02%.

`O=C(c1ccc(-n2cccn2)nc1)N1CCCN(c2cccnn2)CC1`: the Percent Effect turned out to be 1.47%.

On to `CCN(CC)c1ccc(C(=O)NCc2cccnc2-n2cncn2)cn1`, for which the Percent Effect was 18.6%.

Take `CCCNC(=O)CCNC(=O)Cc1nc(-c2ccco2)oc1C`: the Percent Effect stood at 4.69%.

`CN1CCCC(CNC(=O)N2CCN(Cc3ccon3)CC2)C1` (stereo not given): the Percent Effect is -1.04%.

Turning to `Cc1nc(C(C)(C)NC(=O)Nc2ccccc2)no1`, the Percent Effect was found to be 3.18%.

On to `CSCc1cccc(S(=O)(=O)NCCCN2CCOCC2)c1`, for which the Percent Effect was -6.9%.

Take `CN(Cc1ccsc1)C(=O)Nc1cccnc1N1CCCC1`: the Percent Effect was found to be 0.719%.

With `CC(C)n1c(C2CCCN(Cc3ccnn3C)C2)nc2ccccc21` (stereo not given), the Percent Effect is -1.63%.

As to `Cc1cc(CC(=O)N2CCCC2c2nc(C(C)C)no2)on1` (stereo not given), the Percent Effect was found to be 3.97%.

As to `COc1cccc(CNc2nc(O)cc(C3CC(=O)N(C)C3)n2)c1` (stereo not given), the Percent Effect is 2.09%.

As for `CC(=O)N1CCn2cc(CNC(=O)c3cccn3C)nc2C1`, the Percent Effect turned out to be 0.233%.

As to `O=C1CC(c2ccccc2)C2(CCN(CC3CC3)CC2)N1` (stereo not given), the Percent Effect was -55%.

Turning to `CNC(=O)CSc1nc2c(cnn2Cc2ccc(F)cc2)c(=O)[nH]1`, the Percent Effect was 0%.

Take `Cc1nc(C(=O)N2CCC(Nc3cccnn3)CC2)cs1`: the Percent Effect is -5.68%.

Take `COc1cccc(OCc2cc(C(=O)NC[C@H]3CCCN3)n[nH]2)c1`: the Percent Effect was determined as 15.4%.

Turning to `Cc1ccc(CN2CCc3ncnc(C4CCOC4)c3CC2)s1` (stereo not given), the Percent Effect was -41.4%.

These data come from ChEMBL document CHEMBL3988442, “University of Dundee, Small-Polar-MMV Screening Library” (2021).
